# Assay results taken from PubChem BioAssay (NCI).
# Several values for one entry are separate records, joined by “and”; a condition that tells them apart may be missing. Identical values can stand only once. The panel holds about 83,000 compounds, 20% with a hit somewhere; the sample as a whole holds those more often.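 Values shown are percent growth following 48 h exposure of cells in 96-well plates to a single concentration of compound; below 10 was considered active.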 Activity calls are given as the source filed them.
# Test system: HL-60(TB) leukemia
# Test: NCI-60 one-dose screen, 48 h (100 = growth as untreated, 0 = no growth, -100 = all killed)
# Conditions: 10 µM unless noted
row,Compound,growth
1,CN1CCN(Cn2nc(-c3cc(Cl)cc(Cl)c3Cl)n(/N=C/c3ccc(Cl)cc3)c2=S)CC1,-38.6% (active)
2,COc1ccc(C2C3=C(COC3=O)N(CCO)c3cc4c(cc32)CCC4)cc1 (centres undefined),4.72% (active)
3,C/C(=C\c1ccccc1)c1ccccn1,70.9% (inactive)
4,CCOC(=O)c1c2ncccc2n2c(=O)n(-c3ccccc3C)nnc12,56.9% (inactive)
5,CNC(=O)c1cc(Oc2ccc(NC(=O)Nc3ccc(Cl)c(OC(C)C)c3)c(F)c2)ccn1,59.6% (inactive)
6,CCN(CC)CCNC(=O)c1ccc(NCN2C(=O)NC(c3ccccc3)(c3ccccc3)C2=O)cc1,107% (inactive) and 105% (inactive)
7,CCOC(=O)c1c(NC(=O)c2ccc(C(C)C)cc2)sc2c(CN(C)C)c(O)ccc12,-34.8% (active)
8,N#CCCn1cnc2c(N)ncnc21,98.6% (inactive)
9,N#CC(C#N)N=Nc1ccc(Br)cc1,-10.7% (active)
10,Cc1ccc(NCSc2ccc(Cl)cc2)cc1,3% (active) and 22.5% (inactive)
11,CCCCCCCCCCCCCCCc1cc(O)ccc1N,-45.5% (active) and -6.54% (active)
12,CC1Cc2ccccc2N1C(=O)c1ccc(C(=O)c2ccccc2)cc1 (centres undefined),-11.1% (active)
13,CC(=O)N1N=C(C2C(=O)N(C)C(=O)N(C)C2=O)CC1c1ccccc1C(=O)O (centres undefined),92.2% (inactive)
14,CC1(C)c2[nH]c3ccccc3c2C[C@]2(C)[C@H]3CC=C4[C@@H]5C[C@@](C)(C(N)=O)CC[C@]5(C)CC[C@@]4(C)[C@]3(C)CC[C@@H]12,55.8% (inactive)
15,CCOC(=O)c1cn2ncnc(Oc3ccc(NC(=O)NC4CCCCC4)c(Cl)c3)c2c1C,70.9% (inactive)
16,COc1cc(C(=O)N2CCN(c3ccccc3)CC2)c2ccccc2n1,-1.74% (active)
17,CN(C)CCCn1c(=O)c2cc([N+](=O)[O-])ccc2c2cnc3[nH]ccc3c21,90.4% (inactive)
18,O=C(CSC1CCc2ccccc21)N/N=C/c1ccccc1O (centres undefined),-12% (active)
19,COc1ccc([N+](=O)[O-])c(C(=O)O)c1,111% (inactive)
20,COc1cc(C2CC(c3ccccc3)=NN2C=O)ccc1Oc1ccnc2cc(Cl)ccc12 (centres undefined),33.5% (inactive)

row,Compound,growth
1,CCSc1nnc2c3cc(Br)ccc3n(C)c2n1,110% (inactive)
2,Cc1cc2c(c(=O)o1)C(c1ccc(OC(=O)N3CCOCC3)cc1)C(C#N)=C(N)O2 (centres undefined),104% (inactive)
3,CC(C)(C)N1CCC1CN (centres undefined),125% (inactive)
4,Nc1ncnc2c1c(-c1cccc(Cl)c1)nn2CC(=O)N1CCOCC1,101% (inactive)
5,CCC(C)C1CCC(O)CC1 (centres undefined),99.3% (inactive)
6,Nc1nc2c(c3cnccc13)C(c1cccc(Br)c1)Cc1cnccc1-2 (centres undefined),3.01% (active)
7,NC(=O)Cc1nc(O)cc(=O)[nH]1,87.4% (inactive)
8,NC(=O)NO,82.9% (inactive) and 72.8% (inactive)
9,COc1cccc(-c2nn(-c3ccccc3)cc2-c2ccnc(NCCCNC(=O)c3ccc(F)cc3)c2)c1,19.3% (inactive)
10,O=S(=O)(NC1c2ccccc2Oc2ccccc21)c1ccccc1,86.5% (inactive)
11,NC(=O)c1ccccc1NC(=O)c1ccccc1Cl,64.4% (inactive)
12,C=CC[N+]1(CCO)CCN=C1CCCCCCCCCCCCC (centres undefined),-31.8% (active)
13,O=[N+]([O-])c1ccc(N/N=C/c2c(O)ccc3ccccc23)nc1,9.55% (active)
14,CCCCOc1ccc(Nc2cc(Cl)ccc2C(=O)O)cn1,87.2% (inactive) and 103% (inactive)
15,COC(C(=O)[C@@H](O)[C@@H](C)O)[C@@H]1Cc2cc3cc(O[C@H]4C[C@@H](O[C@H]5C[C@@H](O)[C@H](O)C(C)O5)[C@H](O)C(C)O4)cc(O)c3c(O)c2C(=O)[C@H]1O[C@H]1C[C@@H](O[C@H]2C[C@@H](O[C@H]3C[C@@H](OC)[C@H](O)C(C)O3)[C@@H](O)C(C)O2)[C@H](O)C(C)O1 (some centres undefined),81.5% (inactive)
16,O=C(Nc1ccc(Oc2ccc(NC(=O)Nc3ccc([N+](=O)[O-])cc3)cc2)cc1)Nc1ccc([N+](=O)[O-])cc1,-32.6% (active)
17,Nc1nc(N)c(C=Nc2ccc(Br)cc2)c(Nc2ccc(Br)cc2)n1,90% (inactive)
18,CC1=CC2(C)/C=C(C)/C=C\CC(O)/C=C3/C=CC(=C4C(=O)OC2(CC1C)C4=O)OC3 (centres undefined),-54.9% (active)
19,O=C(CN1C(=O)CCC1=O)Nc1ncc(Cc2ccc(F)cc2)s1,98.2% (inactive)
